# The whole screen tested about 11,000 compounds, of which about 310 (2.8%) were called active. Rule as the data show it: active = activity change below about -85%; inactive = the rest. Shown is part of a subset that was picked to be rich in actives.
# System: intestinal alkaline phosphatase [Mus musculus]
# Experiment: activators of mouse IAP, confirmation, biochemical, luminescence, single concentration (AID 434970)
# Settings: purified mouse IAP, CDP-Star luminescence, 30 min, at 10 µM; activation factor: measured here: IAP activation factor, stronger effect = higher value; activity change, negative = activation: stronger effect = lower value
Structure (SMILES),activation factor,"activity change, negative = activation"
COCCOC(=O)c1c(C)n(C)c2ccc(OC(=O)C3CC3)cc12,1.07,-7.45% (inactive)
Cc1cc(C)c2c(n1)nn1c(NCCOCCO)cc(C)nc21,0.968,3.25% (inactive)
O=C(Nc1nc(-c2ccccc2)cs1)NC1CCCCC1,1.61,-61.4% (inactive)
CC(C)Oc1ccc(/C=N/NC(=O)C(CSCc2ccccc2)NC(=O)c2ccc([N+](=O)[O-])cc2)cc1 (centres undefined),0.941,5.95% (inactive)
CC(C)NC(=O)c1ccc(CNC(=O)OCC(F)(F)F)cc1,1.05,-5.05% (inactive)
CCC(C)NCCOCCOc1ccc(F)cc1 (centres undefined),1.03,-3.25% (inactive)
Cc1ccc(C2CC(=O)Oc3cc(C)cc(C)c32)cc1 (centres undefined),1.06,-5.5% (inactive)
CCOC(=O)CN(C(=O)CN1CCC(n2nnc3cc(C)ccc32)CC1)c1ccccc1,0.982,1.8% (inactive)
CC1(C)CC2CC(C)(CN2C(=O)CN2C(=O)c3ccccc3C2=O)C1 (centres undefined),1.09,-8.65% (inactive)
CCOc1ccc(-n2cc(C(=O)Nc3cccc(Cl)c3)c3cc(OC)c(OC)cc3c2=O)cc1,1.1,-10.2% (inactive)
COc1cccc(NC(=O)C2CCN(Cc3cnn(-c4ccccc4)c3-n3cccc3)CC2)c1,2.01,-101% (active)
O=C(c1ccc[nH]1)N1O[C@@H]2C=C[C@H]1C2,0.951,4.9% (inactive)
COc1ccc(C2=NOC(Cn3nc(-c4ccccc4)cc3C(=O)NCc3cccc(Br)c3)C2)cc1 (centres undefined),2.12,-112% (active)
N#C/C(=C/c1ccco1)C(N)=S,0.434,56.5% (inactive)
CCn1c(NCc2ccccn2)nc2ccccc21,0.877,12.3% (inactive)
Cc1ccc(C(=O)NC(Cc2cccc(C(F)(F)F)c2)C(=O)O)cc1 (centres undefined),1.14,-13.9% (inactive)
CCCCSCCCNC(=O)Nc1ccc(C)c(C)c1,1.25,-24.7% (inactive)
Cc1ccc(C(=O)Nc2nnn(C)n2)cc1,1.1,-10.2% (inactive)
CCOC(=O)C1C(C(=O)OC)=C(C2=CCCCC2)c2ccccc2N1S(=O)(=O)C(F)(F)F (centres undefined),0.97,3% (inactive)
C#CCOCCOCCOCCNc1nc(N2CCN(C(=O)CCCCCCCCCCNC(=O)Cn3cc(CCCCCN)nn3)CC2)nc(N2CCN(C(=O)CCCCCCCCCCNC(=O)[C@H]([C@@H](C)CC)n3cc(CCCCN=C(N)N)nn3)CC2)n1,10,-904% (active)
COC(=O)c1ccc(NC(=O)Nc2ccc(F)c(Cl)c2)cc1,1.86,-86.3% (inactive)

Structure (SMILES),activation factor,"activity change, negative = activation"
CC(NC(=O)Nc1ccc(Cl)cc1)C(c1cccs1)N1CCOCC1 (centres undefined),1.71,-71.1% (inactive)
Cc1cc(NC(=O)c2ccc(C)s2)n(-c2ccccc2)n1,1.01,-0.8% (inactive)
CCOc1cc(/C=N\NC(=O)c2ccc(NC(=O)CC)cc2)ccc1OC(=O)c1ccccc1,1.02,-1.9% (inactive)
Cc1cnc(-c2nnc(N(C)C(=O)C3CCOC3)s2)cn1 (centres undefined),0.996,0.45% (inactive)
O=C(Nc1nccs1)C1CC2CCC1C2 (centres undefined),1.01,-0.6% (inactive)
CCOC(=O)CN1C(=O)/C(=C2\SC(=S)N(NC(=O)c3cccnc3)C2=O)c2ccccc21,0.472,52.8% (inactive)
Cc1ccc(NC(=O)NCC2CCN(Cc3cc(C)ccc3Cl)CC2)c(C)c1,1.87,-86.8% (active)
O=C(Nc1ccc(Cl)cc1)Nc1cc(S(=O)(=O)N2CCOCC2)ccc1N1CCCC1,2.15,-116% (active)
Cc1cc2oc(=O)cc(-c3ccccc3)c2c(C)c1-c1ccc(N(C)C)cc1,0.885,11.4% (inactive)
COc1cccc(NC(=S)NCCN2CCOCC2)c1,1.08,-8.4% (inactive)
COCCCNC(=O)CCSc1ccc(Cl)cc1,0.897,10.3% (inactive)
C[C@H](CO)N1C[C@H](C)[C@@H](CN(C)C(=O)Nc2ccc(C(F)(F)F)cc2)Oc2ccc(NC(=O)Nc3ccccc3)cc2C1=O,1.71,-71.5% (inactive)
O=C(O)C1=C(C(=O)Nc2ccc(F)c(Cl)c2)CCCC1,0.98,2% (inactive)
Cc1cccc(NC(=O)NCC2CCN(c3ccc(S(=O)(=O)N4CCOCC4)cc3)CC2)c1,2.56,-156% (active)
COc1ccc(NC(=O)NC23CC4(C)CC(C)(CC(C)(C4)C2)C3)cc1OC,1.65,-64.8% (inactive)
CNC(=O)Nc1ccc(Cl)cc1,1.26,-26.3% (inactive)
CC(C)S(=O)(=O)c1csc(NC(=O)Nc2ccc(Cl)cc2)c1Cl,2.16,-116% (active)
Cc1ccc(-c2nnc(SCC(=O)NNC(=O)COc3cccc4ccccc34)n2C)cc1,1.03,-3.2% (inactive)
O=C(NCCCn1ccnc1)Nc1cccc(Cl)c1,1.23,-23.4% (inactive)
CC(=O)c1cccc(NC(=O)Nc2cccnc2)c1,1,-0.35% (inactive)
Cc1cc(NC(=O)CC23CC4CC(C2)CC(CC(=O)Nc2cc(C)on2)(C4)C3)no1,1.02,-1.55% (inactive)

Structure (SMILES),activation factor,"activity change, negative = activation"
CCOC(=O)c1cccc(NC(=O)CCS(=O)(=O)c2cccs2)c1,1.01,-0.85% (inactive)
COc1cc(-c2noc(CCC(N)=O)n2)cc(OC)c1OC,0.884,11.6% (inactive)
COc1ccc(NC(=O)C2CCN(c3nc(C)cc(C)n3)CC2)cc1,0.96,4.05% (inactive)
Cc1cccc(NC(=O)Nc2ccc3c(c2)CCC3)c1,1.41,-41.4% (inactive)
O=C1[C@@H](Oc2ccccc2)[C@@H](c2ccccc2)N1c1ccccc1,0.938,6.25% (inactive)
Cc1ccc(NC(=O)NC2CCCCCCC2)cc1C,2.56,-156% (active)
Cc1cc(OCC(=O)Nc2cccc(S(=O)(=O)N3CCCCC3)c2)ccc1Cl,1.81,-81.3% (inactive)
NC(=O)C1CCN(CC(=O)Nc2ccccn2)CC1,0.922,7.8% (inactive)
Cc1onc(-c2ccccc2)c1C(=O)Nc1ccnn1C1CCCCC1,0.923,7.65% (inactive)
CC(Cc1cccs1)NC(=O)Nc1ccc(Cl)c(Cl)c1 (centres undefined),0.945,5.6% (inactive)
CCn1ncc(CN2CCC(C(=O)Nc3cccc(-c4cccc(F)c4)c3)CC2)c1C,2.83,-183% (active)
c1coc(C2Nc3ccccc3C3OCCC23)c1 (centres undefined),1.1,-10.4% (inactive)
CCN1C(=O)[C@H]2[C@H]3CN=C(SC)N3[C@@](CC)(C(=O)OC)[C@H]2C1=O,0.957,4.3% (inactive)
COc1cc(C2Nc3cc(Cl)c(S(N)(=O)=O)cc3S(=O)(=O)N2)ccc1OCc1ccccc1 (centres undefined),0.84,16% (inactive)
Cc1cccc(N/C(N)=N/c2nc(C)cc(C)n2)c1,1.05,-4.7% (inactive)
O=C(NCc1ccncc1)c1nnc(Cc2c(F)cccc2Cl)o1,0.951,4.9% (inactive)
CCOC(=O)c1[nH]c(C)c(CN(CCc2ccccc2)C(=O)CCC(=O)O)c1C,0.977,2.3% (inactive)
N#Cc1c2c(c(NCc3cccnc3)n3c1nc1ccccc13)CCC2,0.779,22.1% (inactive)
Cc1ccc(S(=O)(=O)N(C)C[C@@H]2Oc3ccc(NC(=O)Nc4cccc5ccccc45)cc3C(=O)N([C@H](C)CO)C[C@H]2C)cc1,2.13,-113% (active)
CC(Sc1nc2ccccc2n1C)C(=O)NC(c1ccccc1)c1ccccc1 (centres undefined),0.982,1.75% (inactive)
O=C1/C(=C/c2ccco2)CCc2ccccc21,1.04,-4% (inactive)

Structure (SMILES),activation factor,"activity change, negative = activation"
O=C(Nc1ccc2c(c1)OCCO2)C1CCN(S(=O)(=O)c2cccc3nsnc23)CC1,0.988,1.25% (inactive)
Cc1cc(C)cc(NC(=O)Nc2ccc(-n3ccc(C(F)(F)F)n3)cc2)c1,2.36,-136% (active)
COC(=O)c1sccc1NC(=O)C12CC3CC(CC(C3)C1)C2,1.03,-2.7% (inactive)
Cc1cc(NC(=O)CN2C(=O)C3CC=CCC3C2=O)no1 (centres undefined),0.929,7.05% (inactive)
CC[C@]12c3[nH]c4cc(CCC(=O)N(C)C)ccc4c3CCN1C(=O)[C@@H](CC(=O)NCCN1CCOCC1)C[C@@H]2C(=O)N1CCN(C(=O)C2CC2)CC1,1.07,-6.6% (inactive)
COc1cccc(-c2cc(C(=O)Nc3cc(C)nn3-c3ccccc3)no2)c1,1.1,-10.2% (inactive)
COc1ccccc1CN1CCC(n2nccc2NC(=O)CCCc2ccccc2)CC1,2.08,-108% (active)
CCN(CC)CCCNC(=O)C1c2cc(OC)c(OC)cc2C(=O)N(C)C1c1cccs1 (centres undefined),1.04,-4.25% (inactive)
CCN(CC)C(=O)[C@H]1C[C@H](CC(=O)NCCc2ccccn2)C(=O)N2CCc3c([nH]c4cc(-c5ccco5)ccc34)[C@]12C,1.27,-27% (inactive)
CCn1cc(CN2CCC(C(=O)Nc3cccc(-c4cccc(F)c4)c3)CC2)cn1,2.66,-166% (active)
O=C(CN1CCN(Cc2ccccc2Cl)C1=O)NCc1ccco1,0.935,6.45% (inactive)
CC/C(=N\n1nnnc1Nc1ccccc1)c1ccccc1,1.02,-2.45% (inactive)
COc1cccc(NC(=O)Nc2ccc3c(c2)CCC3)c1,2.9,-190% (active)
CC(=O)c1c(C)[nH]c(C(=O)N2CCN(c3cc(Cl)ccc3C)CC2)c1C,1.14,-13.5% (inactive)
COc1ccccc1NS(=O)(=O)c1cc(NC(=O)Nc2cccc(C)c2)ccc1N1CCCCC1,3.78,-278% (active)
C#CCOCCOCCOCCNc1nc(N2CCN(C(=O)CCCCCCCCCCNC(=O)[C@@H](CCSC)n3cc(CCO)nn3)CC2)nc(N2CCN(C(=O)CCCCCCCCCCNC(=O)[C@H](CCSC)n3cc(CCO)nn3)CC2)n1,1.78,-77.9% (inactive)
CCC(C)NC(=O)Nc1ccc2c(c1)N(C)C(=O)c1ccccc1S2 (centres undefined),2,-100% (active)
COc1ccc(C2C(C#N)=C(N)N(c3sc4c(c3C#N)CCCC4)C3=C2C(=O)CC(C)(C)C3)cc1OC (centres undefined),0.851,14.9% (inactive)
C/C(=N\OCC(=O)N/N=C/c1ccccc1O)c1cccs1,1.01,-1.25% (inactive)

# From PubChem BioAssay AID434970 (Sanford-Burnham Center for Chemical Genomics, 2010)
